# Laboratory results from the supplement of paper PMC4466140.
# What was measured:
# Test in all cases: SPOT peptide array binding signal intensity (averaged, normalized) (arbitrary units (background-subtracted, floor 0; scale differs between SH3 domains)); higher = stronger binding of the SH3 domain to the peptide
# [1] = biological target: AgAbp1
# Summary of the method: (§1)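 Binding signal is given in arbitrary units that differ between domains and is the normalized, background-subtracted spot intensity averaged across replicates. Each GST-SH3 fusion from one of four yeast species was made in E. coli BL21(DE3), purified on glutathione Sepharose and incubated at 10 μg/ml overnight at 4°C on cellulose-bound synthetic 15-mer peptides in which cysteines were replaced by serines. Detection used anti-GST antibody, an HRP anti-mouse secondary and luminol, followed by imaging and Genespotter quantification.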
# [2] = biological target: AgBbc1
# Summary of the method: as §1
# [3] = biological target: AgBem1-D1
# Summary of the method: as §1
# [4] = biological target: AgBzz1-D1
# Summary of the method: as §1
# [5] = biological target: AgBzz1-D2
# Summary of the method: as §1
# [6] = biological target: AgCyk3
# Summary of the method: as §1
# [7] = biological target: AgFus1
# Summary of the method: as §1
# [8] = biological target: AgHof1
# Summary of the method: as §1
# [9] = biological target: AgHse1
# Summary of the method: as §1
# [10] = biological target: AgLsb1
# Summary of the method: as §1
# [11] = biological target: AgLsb4
# Summary of the method: as §1
# [12] = biological target: AgMyo5
# Summary of the method: as §1
# [13] = biological target: AgNbp2
# Summary of the method: as §1
# [14] = biological target: AgRvs167
# Summary of the method: as §1
# [15] = biological target: AgSho1
# Summary of the method: as §1
# [16] = biological target: AgSla1-D1-D2
# Summary of the method: as §1
# [17] = biological target: AgSla1-D3
# Summary of the method: as §1
# [18] = biological target: CaAbp1-D1
# Summary of the method: as §1
# [19] = biological target: CaAbp1-D2
# Summary of the method: as §1
# [20] = biological target: CaBbc1
# Summary of the method: as §1
# [21] = biological target: CaBem1-D1
# Summary of the method: as §1
# [22] = biological target: CaBzz1-D1
# Summary of the method: as §1
# [23] = biological target: CaBzz1-D2
# Summary of the method: as §1
# [24] = biological target: CaCyk3
# Summary of the method: as §1
# [25] = biological target: CaFus1
# Summary of the method: as §1
# [26] = biological target: CaHof1
# Summary of the method: as §1
# [27] = biological target: CaHse1
# Summary of the method: as §1
# [28] = biological target: CaLsb1
# Summary of the method: as §1
# [29] = biological target: CaLsb4
# Summary of the method: as §1
# [30] = biological target: CaMyo5
# Summary of the method: as §1
# [31] = biological target: CaNbp2
# Summary of the method: as §1
# [32] = biological target: CaRvs167
# Summary of the method: as §1
# [33] = biological target: CaRvs167-3
# Summary of the method: as §1
# [34] = biological target: CaSho1
# Summary of the method: as §1
# [35] = biological target: CaSla1-D1-D2
# Summary of the method: as §1
# [36] = biological target: CaSla1-D3
# Summary of the method: as §1
# [37] = biological target: ScAbp1
# Summary of the method: as §1
# [38] = biological target: ScBbc1
# Summary of the method: as §1
# [39] = biological target: ScBem1-D1
# Summary of the method: as §1
# [40] = biological target: ScBzz1-D1
# Summary of the method: as §1
# [41] = biological target: ScBzz1-D2
# Summary of the method: as §1
# [42] = biological target: ScCyk3
# Summary of the method: as §1
# [43] = biological target: ScFus1
# Summary of the method: as §1
# [44] = biological target: ScHof1
# Summary of the method: as §1
# [45] = biological target: ScHse1
# Summary of the method: as §1
# [46] = biological target: ScLsb1
# Summary of the method: as §1
# [47] = biological target: ScLsb2
# Summary of the method: as §1
# [48] = biological target: ScLsb3
# Summary of the method: as §1
# [49] = biological target: ScLsb4
# Summary of the method: as §1
# [50] = biological target: ScMyo3
# Summary of the method: as §1
# [51] = biological target: ScMyo5
# Summary of the method: as §1
# [52] = biological target: ScNbp2
# Summary of the method: as §1
# [53] = biological target: ScPex13
# Summary of the method: as §1
# [54] = biological target: ScRvs167
# Summary of the method: as §1
# [55] = biological target: ScSho1
# Summary of the method: as §1
# [56] = biological target: ScSla1-D1-D2
# Summary of the method: as §1
# [57] = biological target: ScSla1-D3
# Summary of the method: as §1
# [58] = biological target: SpAbp1-D1
# Summary of the method: as §1
# [59] = biological target: SpBbc1
# Summary of the method: as §1
# [60] = biological target: SpBzz1-D1
# Summary of the method: as §1
# [61] = biological target: SpBzz1-D2
# Summary of the method: as §1
# [62] = biological target: SpCyk3
# Summary of the method: as §1
# [63] = biological target: SpHof1
# Summary of the method: as §1
# [64] = biological target: SpHof1-2
# Summary of the method: as §1
# [65] = biological target: SpHof1-3
# Summary of the method: as §1
# [66] = biological target: SpHse1
# Summary of the method: as §1
# [67] = biological target: SpLsb1
# Summary of the method: as §1
# [68] = biological target: SpLsb4
# Summary of the method: as §1
# [69] = biological target: SpMyo1
# Summary of the method: as §1
# [70] = biological target: SpNbp2
# Summary of the method: as §1
# [71] = biological target: SpPex13
# Summary of the method: as §1
# [72] = biological target: SpRvs167
# Summary of the method: as §1
# [73] = biological target: SpSla1-D1-D2
# Summary of the method: as §1
# [74] = biological target: SpSla1-D3
# Summary of the method: as §1
binder,measurement,setting,value
APKHAPPPVPNETDN,SPOT peptide array binding signal intensity,[1],≤ 0
same,SPOT peptide array binding signal intensity,[2],≤ 0
same,SPOT peptide array binding signal intensity,[3],≤ 0
same,SPOT peptide array binding signal intensity,[4],72
same,SPOT peptide array binding signal intensity,[5],≤ 0
same,SPOT peptide array binding signal intensity,[6],≤ 0
same,SPOT peptide array binding signal intensity,[7],≤ 0
same,SPOT peptide array binding signal intensity,[8],≤ 0
same,SPOT peptide array binding signal intensity,[9],≤ 0
same,SPOT peptide array binding signal intensity,[10],≤ 0
same,SPOT peptide array binding signal intensity,[11],≤ 0
same,SPOT peptide array binding signal intensity,[12],1790
same,SPOT peptide array binding signal intensity,[13],≤ 0
same,SPOT peptide array binding signal intensity,[14],≤ 0
same,SPOT peptide array binding signal intensity,[15],≤ 0
same,SPOT peptide array binding signal intensity,[16],≤ 0
same,SPOT peptide array binding signal intensity,[17],2.5
same,SPOT peptide array binding signal intensity,[18],≤ 0
same,SPOT peptide array binding signal intensity,[19],≤ 0
same,SPOT peptide array binding signal intensity,[20],0.25
same,SPOT peptide array binding signal intensity,[21],≤ 0
same,SPOT peptide array binding signal intensity,[22],992
same,SPOT peptide array binding signal intensity,[23],115
same,SPOT peptide array binding signal intensity,[24],≤ 0
same,SPOT peptide array binding signal intensity,[25],≤ 0
same,SPOT peptide array binding signal intensity,[26],≤ 0
same,SPOT peptide array binding signal intensity,[27],1.75
same,SPOT peptide array binding signal intensity,[28],≤ 0
same,SPOT peptide array binding signal intensity,[29],≤ 0
same,SPOT peptide array binding signal intensity,[30],110
same,SPOT peptide array binding signal intensity,[31],≤ 0
same,SPOT peptide array binding signal intensity,[32],≤ 0
same,SPOT peptide array binding signal intensity,[33],≤ 0
same,SPOT peptide array binding signal intensity,[34],≤ 0
same,SPOT peptide array binding signal intensity,[35],≤ 0
same,SPOT peptide array binding signal intensity,[36],≤ 0
same,SPOT peptide array binding signal intensity,[37],≤ 0
same,SPOT peptide array binding signal intensity,[38],≤ 0
same,SPOT peptide array binding signal intensity,[39],≤ 0
same,SPOT peptide array binding signal intensity,[40],618
same,SPOT peptide array binding signal intensity,[41],≤ 0
same,SPOT peptide array binding signal intensity,[42],≤ 0
same,SPOT peptide array binding signal intensity,[43],≤ 0
same,SPOT peptide array binding signal intensity,[44],≤ 0
same,SPOT peptide array binding signal intensity,[45],≤ 0
same,SPOT peptide array binding signal intensity,[46],≤ 0
same,SPOT peptide array binding signal intensity,[47],≤ 0
same,SPOT peptide array binding signal intensity,[48],≤ 0
same,SPOT peptide array binding signal intensity,[49],≤ 0
same,SPOT peptide array binding signal intensity,[50],1380
same,SPOT peptide array binding signal intensity,[51],1230
same,SPOT peptide array binding signal intensity,[52],≤ 0
same,SPOT peptide array binding signal intensity,[53],≤ 0
same,SPOT peptide array binding signal intensity,[54],≤ 0
same,SPOT peptide array binding signal intensity,[55],≤ 0
same,SPOT peptide array binding signal intensity,[56],≤ 0
same,SPOT peptide array binding signal intensity,[57],≤ 0
same,SPOT peptide array binding signal intensity,[58],≤ 0
same,SPOT peptide array binding signal intensity,[59],≤ 0
same,SPOT peptide array binding signal intensity,[60],≤ 0
FIRKRAPTPPAPSRS,SPOT peptide array binding signal intensity,[31],415
same,SPOT peptide array binding signal intensity,[32],38.7
same,SPOT peptide array binding signal intensity,[33],40.8
same,SPOT peptide array binding signal intensity,[34],158
same,SPOT peptide array binding signal intensity,[35],1780
same,SPOT peptide array binding signal intensity,[36],7.75
same,SPOT peptide array binding signal intensity,[37],256
same,SPOT peptide array binding signal intensity,[38],99
same,SPOT peptide array binding signal intensity,[39],27.5
same,SPOT peptide array binding signal intensity,[40],160
same,SPOT peptide array binding signal intensity,[41],53
same,SPOT peptide array binding signal intensity,[42],46
same,SPOT peptide array binding signal intensity,[43],84.5
same,SPOT peptide array binding signal intensity,[44],5.25
same,SPOT peptide array binding signal intensity,[45],922
same,SPOT peptide array binding signal intensity,[46],224
same,SPOT peptide array binding signal intensity,[47],313
same,SPOT peptide array binding signal intensity,[48],432
same,SPOT peptide array binding signal intensity,[49],26
same,SPOT peptide array binding signal intensity,[50],22
same,SPOT peptide array binding signal intensity,[51],20.8
same,SPOT peptide array binding signal intensity,[52],2260
same,SPOT peptide array binding signal intensity,[53],156
same,SPOT peptide array binding signal intensity,[54],613
same,SPOT peptide array binding signal intensity,[55],866
same,SPOT peptide array binding signal intensity,[56],2370
same,SPOT peptide array binding signal intensity,[57],29.8
same,SPOT peptide array binding signal intensity,[58],342
same,SPOT peptide array binding signal intensity,[59],6.5
same,SPOT peptide array binding signal intensity,[60],770
same,SPOT peptide array binding signal intensity,[61],200
same,SPOT peptide array binding signal intensity,[62],2
same,SPOT peptide array binding signal intensity,[63],116
same,SPOT peptide array binding signal intensity,[64],10.5
same,SPOT peptide array binding signal intensity,[65],567
same,SPOT peptide array binding signal intensity,[66],377
same,SPOT peptide array binding signal intensity,[67],556
same,SPOT peptide array binding signal intensity,[68],1130
same,SPOT peptide array binding signal intensity,[69],24.5
same,SPOT peptide array binding signal intensity,[70],75
same,SPOT peptide array binding signal intensity,[71],33
same,SPOT peptide array binding signal intensity,[72],293
same,SPOT peptide array binding signal intensity,[73],19
same,SPOT peptide array binding signal intensity,[74],4
